Test [1] addresses Bile acid receptor (Homo sapiens) (UniProt Q96RI1). Nature of the test: ATG_IR1_CIS: Attagene CIS-FACTORIAL HepG2 Assay for human Nuclear Receptor Subfamily 1 Group H Member 4 (NR1H4), IR1 submotif (AID 2282946). As to conditions: IR1 reporter transcription, actives raise or lower the signal. In outline:
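Transient MRTU transfection, HepG2; 24 h dosing; RNA → RT-PCR → 6-FAM primer extension → HpaI digest → capillary electrophoresis fluorescence. Gain/loss of signal fitted relative to DMSO.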

Test [2] in a line: ATG_GRE_CIS: Attagene CIS-FACTORIAL HepG2 Assay for human Glucocorticoid Response Elements (GRE) (AID 2282947). As to conditions: HepG2 GRE cis-reporter, Attagene multiplex mRNA; actives raise or lower the signal. In outline: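 HepG2 cells transiently transfected with multiple cis-promoter reporter units measure endogenous TF activity; 24 h compound exposure. Reporter mRNA quantified by RT-PCR, FAM labelling, HpaI digestion and capillary electrophoresis; bidirectional fit vs DMSO baseline.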

Test [3] in a line: ATG_ISRE_CIS: Attagene CIS-FACTORIAL HepG2 Assay for human Interferon Regulatory Factor 1 (IRF1) binding to an Interferon-Stimulated Response Element (ISRE) (AID 2282948). The note with it: HepG2 ISRE cis-reporter (Attagene), mRNA transcription readout; actives raise or lower the signal. A digest of the protocol:
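Transiently transfected HepG2 cells carrying cis-element reporter units, dosed 24 hours. Reporter mRNA quantified by RT-PCR, fluorescent primer extension, HpaI digestion and capillary electrophoresis. Bidirectional fitting relative to DMSO.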

Test [4] is described as follows: ATG_M_32_CIS: Attagene CIS-FACTORIAL HepG2 Assay for M32 Transcription Factor (Internal Marker) (AID 2282949).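 Further: background control marker of the multiplexed CIS panel rather than a real target.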 As to conditions: HepG2 Attagene cis-factorial M32 reporter, mRNA; actives raise or lower the signal. A digest of the protocol: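 Following 24 h chemical exposure of HepG2 cells transiently expressing cis-promoter reporter constructs, reporter transcript levels were determined by RT-PCR with fluorescent labelling and capillary electrophoresis, then fitted bidirectionally against DMSO.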

In test [5] the target is Hypoxia-inducible factor 1-alpha (Homo sapiens) (UniProt Q16665). Nature of the test: ATG_HIF1a_CIS: Attagene CIS-FACTORIAL HepG2 Assay for human Hypoxia Inducible Factor 1 (HIF1A) (AID 2282951). As to conditions: HepG2 Attagene cis-factorial HIF1a reporter transcription; actives raise or lower the signal. In outline:
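Transient MRTU transfection of human HepG2 liver cells, 24 h compound treatment, then total RNA isolation, oligo(dT) reverse transcription, PCR amplification, fluorescent labelling and capillary electrophoresis of reporter fragments. Gain or loss relative to DMSO.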

The target of test [6] is Hepatocyte nuclear factor 6 (Homo sapiens) (UniProt Q9UBC0). As to the kind of experiment: ATG_HNF6_CIS: Attagene CIS-FACTORIAL HepG2 Assay for human Hepatocyte Nuclear Factor 6 (HNF6) (AID 2282952). The note with it: HepG2 Attagene cis-factorial HNF6 reporter transcription; actives raise or lower the signal. A digest of the protocol: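 Cells are HepG2 carrying transiently transfected cis-promoter reporter units. Treatment lasts 24 h, after which reporter transcripts are reverse-transcribed, amplified, FAM-labelled and sized by capillary electrophoresis. DMSO serves as baseline.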

Test [7] can be described thus: ATG_MRE_CIS: Attagene CIS-FACTORIAL HepG2 Assay for human Metal Responsive Element (MRE) (AID 2282954). The note with it: HepG2 MRE cis-reporter transcription, Attagene multiplex; actives raise or lower the signal. A digest of the protocol: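 HepG2 cells transiently transfected with multiple cis-element reporter units measure endogenous MTF1-driven transcription. After 24 h compound exposure, reporter mRNA is quantified by RT-PCR with 6-FAM labelling, HpaI digestion and capillary electrophoresis; bidirectional fits versus DMSO.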

In test [8] the target is Paired box protein Pax-6 (Homo sapiens) (UniProt P26367). Nature of the test: ATG_Pax6_CIS: Attagene CIS-FACTORIAL HepG2 Assay for human Paired Box 6 (PAX6) (AID 2282956). As to conditions: HepG2 CIS-FACTORIAL PAX6 reporter transcription, RNA readout; actives raise or lower the signal. In outline: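 HepG2 cells transiently transfected with cis-promoter-driven multiplexed reporter units sensing endogenous transcription factor activity; 24 h chemical exposure. Reporter mRNA quantified by RT-PCR, 6-FAM labelling, HpaI digestion and capillary electrophoresis; bidirectional fit versus DMSO baseline.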

Test [9] can be described thus: ATG_PXRE_CIS: Attagene CIS-FACTORIAL HepG2 Assay for human Pregnane X Receptor Element (PXRE) (AID 2282957). The note with it: HepG2 Attagene CIS-FACTORIAL PXRE reporter, mRNA; actives raise or lower the signal. In outline: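 Multiplexed cis-reporter assay in transiently transfected human HepG2 cells; 24 h chemical exposure. Reporter transcripts quantified by RT-PCR with fluorescent labeling and capillary electrophoresis.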

Test [10] is described as follows: ATG_RORE_CIS: Attagene CIS-FACTORIAL HepG2 Assay for human RAR-related Orphan Receptor Element (RORE) (AID 2282959). The note with it: HepG2 Attagene cis-factorial RORE reporter, mRNA; actives raise or lower the signal. In outline:
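Transient MRTU transfection of human HepG2 liver cells (FuGene 6); 24 h compound exposure; TriZol RNA, oligo(dT) RT, PCR, FAM labeling, HpaI cut, CE fragment analysis. DMSO = negative control/baseline.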

A short description of test [11]: ATG_Sox_CIS: Attagene CIS-FACTORIAL HepG2 Assay for human SRY-box transcription factor (SOX) (AID 2282960). As to conditions: HepG2 Attagene cis-factorial SOX reporter, mRNA; actives raise or lower the signal. In outline:
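Endogenous factor activity in human liver HepG2 cells carrying transfected cis-regulated reporter units. RNA taken 24 h post-dose, reverse-transcribed, PCR-amplified and sized by capillary electrophoresis. Gain or loss of signal fitted relative to DMSO.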

Test [12] addresses Transcription factor Sp1 (Homo sapiens) (UniProt P08047). As to the kind of experiment: ATG_Sp1_CIS: Attagene CIS-FACTORIAL HepG2 Assay for human Specificity Protein 1 (Sp1) (AID 2282961). The note with it: HepG2 Sp1 cis-reporter transcription, actives raise or lower the signal. A digest of the protocol:
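Transient MRTU-transfected HepG2, 24 h compound exposure. Total RNA → oligo(dT) RT → PCR of reporter → 6-FAM primer extension → HpaI digest → CE. Endpoint fitted both directions vs DMSO.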

Test [13] can be described thus: ATG_SREBP_CIS: Attagene CIS-FACTORIAL HepG2 Assay for human Sterol Regulatory Element Binding (SREBP) (AID 2282962). As to conditions: HepG2 Attagene cis-factorial SREBP reporter, mRNA; actives raise or lower the signal. In outline: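 HepG2 cells transiently transfected with multiplexed cis-promoter reporter units sensing endogenous transcription factors; reporter mRNA measured 24 h after dosing by RT-PCR, 6-FAM labeling, HpaI digestion and capillary electrophoresis. Bidirectional fit versus DMSO.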

Test [14] has as its target Signal transducer and activator of transcription 3 (Homo sapiens) (UniProt P40763). As to the kind of experiment: ATG_STAT3_CIS: Attagene CIS-FACTORIAL HepG2 Assay for human Signal Transducer and Activator of Transcription 3 (STAT3) (AID 2282963). The note with it: HepG2, Attagene cis-factorial STAT3 reporter transcription; actives raise or lower the signal. A digest of the protocol:
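HepG2 cells transiently transfected with cis-element-driven multiple reporter transcription units; after 24 h chemical exposure, reporter mRNA measured by RT-PCR, 6-FAM primer-extension labelling, HpaI digestion and capillary electrophoresis. Bidirectional fitting versus DMSO baseline.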

Test [15] in a line: ATG_TA_CIS: Attagene CIS-FACTORIAL HepG2 Assay for human TA Basal Promoter (AID 2282964). The note with it: HepG2 Attagene CIS-factorial TA basal promoter reporter; actives raise or lower the signal. In outline: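 Transfected HepG2, 24 h compound exposure; RNA → RT-PCR → FAM primer extension → HpaI cut → CE fluorescence. Gain/loss-of-signal fitted against DMSO negative control. Background-control readout.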

Test [16] can be described thus: ATG_TCF_b_cat_CIS: Attagene CIS-FACTORIAL HepG2 Assay for human T-Cell-Factor with beta-catenin (TCF/b-cat) (AID 2282965). As to conditions: HepG2 TCF/beta-catenin cis-reporter transcription, actives raise or lower the signal. In outline:
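In this cis-format system, transfected HepG2 cells report endogenous transcription factor activity. Readout after 24 h exposure is reporter transcript abundance from RT-PCR and capillary electrophoresis, analysed for gain or loss of signal versus DMSO.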

Test [17] in a line: ATG_PBREM_CIS: Attagene CIS-FACTORIAL HepG2 Assay for human Phenobarbital-responsive Enhancer Module (PBREM) (AID 2282955). The note with it: HepG2 PBREM cis-reporter, Attagene multiplexed transcription; actives raise or lower the signal. In outline: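 Endogenous transcription factors in human liver HepG2 cells drive a PBREM cis-element reporter, whose transcript level after 24 h treatment is quantified by RT-PCR with capillary electrophoresis; activity fitted in both directions against DMSO.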

Test [18] in a line: ATG_PPRE_CIS: Attagene CIS-FACTORIAL HepG2 Assay for human Peroxisome Proliferator-activated Response Element (PPRE) (AID 2282958). The note with it: HepG2 PPRE cis-element reporter, Attagene transcription factor profiling; actives raise or lower the signal. In outline:
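HepG2, transient MRTU transfection (cis promoter elements, endogenous TFs). 24 h dosing. RNA → oligo(dT) RT → PCR → 6-FAM primer extension → HpaI digest → CE. Bidirectional fit vs DMSO.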

Test [19] can be described thus: ATG_M_06_CIS: Attagene CIS-FACTORIAL HepG2 Assay for M06 Transcription Factor (Internal Marker) (AID 2282950). The note with it: HepG2 Attagene CIS-FACTORIAL M06 internal marker reporter; actives raise or lower the signal. In outline: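 Terse: HepG2, transient MRTU transfection (FuGene 6), 24 h dosing; total RNA, oligo(dT) RT, PCR, FAM label, HpaI cut, capillary electrophoresis; bidirectional fit vs DMSO baseline; background-control endpoint.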

The target in test [20] is Heat shock factor protein 1 (Homo sapiens) (UniProt Q00613). As to the kind of experiment: ATG_HSE_CIS: Attagene CIS-FACTORIAL HepG2 Assay for human Heat Shock Transcription Factor 1 (HSE) (AID 2282953). The note with it: HepG2 HSE cis-reporter, Attagene RNA transcription; actives raise or lower the signal. A digest of the protocol:
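Read-out: fluorescence of reporter-specific RT-PCR fragments separated by capillary electrophoresis. HepG2 carrying transfected cis-element reporter units; 24 h dosing; activity fitted in both directions relative to DMSO baseline.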

Active and inactive are the calls of the source. How the source made its calls: active means hit-call score of the fitted dose curve at least 0.9, where 1 is the maximum; inactive means score below 0.9.

Chain of Transcription factor Sp1 (Homo sapiens) (P08047 whole entry, looked up): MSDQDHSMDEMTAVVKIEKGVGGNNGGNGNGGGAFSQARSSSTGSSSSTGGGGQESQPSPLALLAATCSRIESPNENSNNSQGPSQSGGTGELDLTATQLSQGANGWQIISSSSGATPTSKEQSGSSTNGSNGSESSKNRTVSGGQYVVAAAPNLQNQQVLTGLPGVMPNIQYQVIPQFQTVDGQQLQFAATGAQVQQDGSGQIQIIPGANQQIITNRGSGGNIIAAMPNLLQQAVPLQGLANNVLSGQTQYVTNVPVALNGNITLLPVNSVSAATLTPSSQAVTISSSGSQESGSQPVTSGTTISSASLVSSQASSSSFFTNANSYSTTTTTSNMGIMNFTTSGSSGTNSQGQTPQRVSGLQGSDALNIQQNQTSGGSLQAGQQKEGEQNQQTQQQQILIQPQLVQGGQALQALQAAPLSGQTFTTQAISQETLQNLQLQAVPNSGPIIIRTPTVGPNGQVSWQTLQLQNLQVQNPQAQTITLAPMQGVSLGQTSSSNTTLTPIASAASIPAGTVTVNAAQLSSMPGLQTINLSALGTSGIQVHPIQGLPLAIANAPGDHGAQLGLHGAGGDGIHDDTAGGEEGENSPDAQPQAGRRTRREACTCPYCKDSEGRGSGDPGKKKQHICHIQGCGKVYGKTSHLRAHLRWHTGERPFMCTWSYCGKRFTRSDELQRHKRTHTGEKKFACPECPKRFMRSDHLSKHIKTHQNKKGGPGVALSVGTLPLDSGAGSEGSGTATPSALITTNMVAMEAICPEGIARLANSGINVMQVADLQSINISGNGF
Chain of Hepatocyte nuclear factor 6 (Homo sapiens) (Q9UBC0 whole entry, looked up): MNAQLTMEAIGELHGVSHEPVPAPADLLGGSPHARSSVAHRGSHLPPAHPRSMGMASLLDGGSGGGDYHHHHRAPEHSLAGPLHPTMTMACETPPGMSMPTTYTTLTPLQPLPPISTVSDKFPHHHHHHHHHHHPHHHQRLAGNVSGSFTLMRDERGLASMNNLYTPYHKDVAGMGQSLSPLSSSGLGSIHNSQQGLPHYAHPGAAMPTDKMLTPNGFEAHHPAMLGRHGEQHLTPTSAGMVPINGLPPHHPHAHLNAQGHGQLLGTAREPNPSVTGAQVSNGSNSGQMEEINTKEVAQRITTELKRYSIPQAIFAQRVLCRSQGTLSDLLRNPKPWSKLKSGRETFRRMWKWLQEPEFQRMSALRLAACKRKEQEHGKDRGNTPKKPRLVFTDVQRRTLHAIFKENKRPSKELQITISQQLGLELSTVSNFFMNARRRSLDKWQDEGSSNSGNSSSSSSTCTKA
Chain of Bile acid receptor (Homo sapiens) (Q96RI1 whole entry, looked up): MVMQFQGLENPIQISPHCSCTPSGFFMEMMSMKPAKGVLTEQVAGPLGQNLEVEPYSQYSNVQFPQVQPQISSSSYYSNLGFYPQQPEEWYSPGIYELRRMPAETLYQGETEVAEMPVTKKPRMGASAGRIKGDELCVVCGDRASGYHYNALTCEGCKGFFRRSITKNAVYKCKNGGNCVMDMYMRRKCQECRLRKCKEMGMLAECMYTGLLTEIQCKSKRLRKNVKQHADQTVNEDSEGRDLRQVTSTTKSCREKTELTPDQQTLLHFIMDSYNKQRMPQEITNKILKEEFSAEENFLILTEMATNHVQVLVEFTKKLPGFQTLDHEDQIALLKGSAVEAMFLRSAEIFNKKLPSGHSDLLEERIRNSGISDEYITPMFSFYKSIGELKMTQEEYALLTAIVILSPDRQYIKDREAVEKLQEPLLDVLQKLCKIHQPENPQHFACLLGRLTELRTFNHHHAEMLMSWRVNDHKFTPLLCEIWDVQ
Chain of Signal transducer and activator of transcription 3 (Homo sapiens) (P40763 whole entry, looked up): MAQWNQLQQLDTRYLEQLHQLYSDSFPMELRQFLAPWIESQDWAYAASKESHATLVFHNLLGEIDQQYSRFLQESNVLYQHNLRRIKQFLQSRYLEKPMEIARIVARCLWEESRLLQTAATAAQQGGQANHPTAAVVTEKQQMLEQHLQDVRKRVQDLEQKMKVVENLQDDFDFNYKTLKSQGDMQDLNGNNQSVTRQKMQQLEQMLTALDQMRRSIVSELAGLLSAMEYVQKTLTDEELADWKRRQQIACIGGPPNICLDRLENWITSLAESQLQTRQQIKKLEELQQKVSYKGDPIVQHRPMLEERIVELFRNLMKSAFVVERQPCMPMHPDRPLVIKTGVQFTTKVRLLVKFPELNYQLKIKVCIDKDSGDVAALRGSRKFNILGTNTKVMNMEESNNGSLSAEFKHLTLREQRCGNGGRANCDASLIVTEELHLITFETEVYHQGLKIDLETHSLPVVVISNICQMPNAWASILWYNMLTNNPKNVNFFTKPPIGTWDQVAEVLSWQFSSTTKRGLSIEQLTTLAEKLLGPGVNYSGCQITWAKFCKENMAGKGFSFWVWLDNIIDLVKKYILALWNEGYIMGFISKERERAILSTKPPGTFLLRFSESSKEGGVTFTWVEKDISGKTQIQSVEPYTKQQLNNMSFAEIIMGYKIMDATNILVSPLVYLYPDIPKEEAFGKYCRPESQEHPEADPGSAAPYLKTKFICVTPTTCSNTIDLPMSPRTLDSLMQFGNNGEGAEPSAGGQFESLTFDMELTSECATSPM
Chain of Hypoxia-inducible factor 1-alpha (Homo sapiens) (Q16665 whole entry, looked up, the tested form may be a part): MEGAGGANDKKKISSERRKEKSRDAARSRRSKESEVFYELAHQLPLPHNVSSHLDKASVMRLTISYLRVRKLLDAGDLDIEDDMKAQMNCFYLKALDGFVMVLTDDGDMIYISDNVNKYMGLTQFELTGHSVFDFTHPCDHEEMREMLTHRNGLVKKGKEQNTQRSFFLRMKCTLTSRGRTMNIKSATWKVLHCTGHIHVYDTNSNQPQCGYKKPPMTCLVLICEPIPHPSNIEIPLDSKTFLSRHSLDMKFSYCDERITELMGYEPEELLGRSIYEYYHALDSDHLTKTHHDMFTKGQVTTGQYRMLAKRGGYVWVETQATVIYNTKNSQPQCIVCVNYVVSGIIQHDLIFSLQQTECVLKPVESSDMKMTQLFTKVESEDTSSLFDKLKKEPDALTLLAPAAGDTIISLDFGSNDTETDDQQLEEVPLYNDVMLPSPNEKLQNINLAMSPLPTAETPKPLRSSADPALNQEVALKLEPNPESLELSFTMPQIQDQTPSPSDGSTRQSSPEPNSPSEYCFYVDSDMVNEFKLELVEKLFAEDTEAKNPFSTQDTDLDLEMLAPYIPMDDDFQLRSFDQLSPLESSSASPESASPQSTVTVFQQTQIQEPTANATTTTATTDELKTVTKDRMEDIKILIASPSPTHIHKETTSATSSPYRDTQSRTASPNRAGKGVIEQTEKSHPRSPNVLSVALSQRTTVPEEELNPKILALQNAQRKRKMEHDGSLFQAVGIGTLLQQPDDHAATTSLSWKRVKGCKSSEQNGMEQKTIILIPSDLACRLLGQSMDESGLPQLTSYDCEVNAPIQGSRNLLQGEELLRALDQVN
Chain of Paired box protein Pax-6 (Homo sapiens) (P26367 whole entry, looked up): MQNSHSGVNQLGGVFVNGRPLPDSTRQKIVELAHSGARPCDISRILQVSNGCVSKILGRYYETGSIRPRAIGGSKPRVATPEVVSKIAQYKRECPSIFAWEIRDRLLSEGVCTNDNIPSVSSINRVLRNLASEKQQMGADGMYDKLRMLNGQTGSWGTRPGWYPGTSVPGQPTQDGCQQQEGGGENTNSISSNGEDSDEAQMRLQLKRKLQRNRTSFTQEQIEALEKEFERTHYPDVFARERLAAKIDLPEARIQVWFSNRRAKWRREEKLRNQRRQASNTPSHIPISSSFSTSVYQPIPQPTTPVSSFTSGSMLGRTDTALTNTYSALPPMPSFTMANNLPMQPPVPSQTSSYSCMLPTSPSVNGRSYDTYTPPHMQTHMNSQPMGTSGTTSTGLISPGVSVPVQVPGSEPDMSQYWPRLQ
Chain of Heat shock factor protein 1 (Homo sapiens) (Q00613 whole entry, looked up, the tested form may be a part): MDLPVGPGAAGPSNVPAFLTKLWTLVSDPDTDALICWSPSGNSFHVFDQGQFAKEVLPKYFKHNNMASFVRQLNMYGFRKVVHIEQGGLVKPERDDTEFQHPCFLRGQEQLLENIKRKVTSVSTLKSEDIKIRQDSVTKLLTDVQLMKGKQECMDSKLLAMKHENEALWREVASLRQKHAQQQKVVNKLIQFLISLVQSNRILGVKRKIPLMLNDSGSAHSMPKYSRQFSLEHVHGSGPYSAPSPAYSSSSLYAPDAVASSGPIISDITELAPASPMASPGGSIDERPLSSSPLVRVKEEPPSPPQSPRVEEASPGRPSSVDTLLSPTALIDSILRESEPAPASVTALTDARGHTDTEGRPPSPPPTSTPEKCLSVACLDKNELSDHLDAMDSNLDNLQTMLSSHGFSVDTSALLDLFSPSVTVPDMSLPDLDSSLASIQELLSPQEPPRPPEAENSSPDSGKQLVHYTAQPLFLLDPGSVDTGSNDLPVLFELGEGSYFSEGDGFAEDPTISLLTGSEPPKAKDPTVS

With `CCCCCCC(C)(C)S`, the compound was classed as inactive in test [1], in [2], in test [3], in test [4], in test [5] and in test [6]. Further, the compound was classed as inactive in [7], in test [8], in test [10], in test [11], in test [12] and in [13]. In addition, the compound was classed as inactive in test [14], in [15] and in test [16]. In addition, the AC50 – broadly, the concentration at which the activity in the assay is half-maximal – in test [9] was 39 µM (active).
For `CC(=O)CC(=O)Nc1ccc(C)cc1C`, the call in test [1], in test [2], in [3], in test [4], in test [5] and in test [6] was inactive. The result in [7], in test [17], in test [8], in test [9], in [18] and in test [10] was inactive. In addition, the compound was called inactive in [11], in test [12], in [13], in test [14], in [15] and in test [16].
Consider `CC(C)(C)CC(C)(C)c1ccc(OCCOCC[N+](C)(C)Cc2ccccc2)cc1`, for which the result in [1], in test [2], in test [3], in [19], in test [5] and in test [6] was inactive. The call in [20], in [8], in test [18], in test [12], in test [14] and in test [15] was inactive. The AC50 was 8.35 µM (active) in test [7], 8.35 µM (active) in [13] and 12 µM (active) in [16].
On to `O=C(CS)OCCOC(=O)CS`, for which the call in test [1], in test [4], in [19], in test [5], in [6] and in test [20] was inactive. In addition, the compound was classed as inactive in test [7], in test [17], in test [8], in [10], in [11] and in [12]. For the same compound, the outcome in [13], in test [14] and in test [16] was inactive. The AC50 in test [3] was 57.8 µM (active); in test [9], 37.8 µM (active); in [18] it was 19.7 µM (active).
For `CCOC(=O)c1ccc(N)cc1`, the result in [1], in [2], in test [19], in [6], in test [7] and in [17] was inactive. For the same compound, the compound was classed as inactive in [8], in [10], in [11], in test [12], in test [13] and in test [14]. The compound was classed as inactive in test [15] and in test [16]. Further, the AC50 was 25.7 µM (active) in test [20] and 27 µM (active) in test [9].

The values are drawn from PubChem BioAssay (EPA / NIEHS).
